Screening results (PubChem BioAssay)
Shown are actives, neighbours in structure and some others; about 2.1% of the full set was active somewhere.
FUS suppressor: rescues growth of FUS-expressing yeast; AID 1347120; Potency, µM (top dose mostly 76.6 µM), usual class: activators; hit rate 0.24% among 390,000; S. cerevisiae FUS-expressing, growth rescue, OD600, 24 h; also: nearly all actives have a fitted effect of over 55% in size
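Toxicity suppression screen in FUS-yeast. Cells induced with 2% galactose, starting OD 0.005, treated 24hr at 30C with compounds at multiple final concentrations; growth by OD600.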
aSyn rescue: rescues yeast growth from alpha-synuclein toxicity. hit rate 0.14% among 370,000. Yeast expressing alpha-synuclein, growth rescue, BacTiter-Glo, 24 h. Potency, µM (doses to about 46.1 µM), hits mostly activators; also: nearly all actives have a fitted effect of over 65% in size
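Screening used galactose-induced yeast with toxic alpha-synuclein levels, exposed to compound for 24 hr at 30 deg C. Cell growth, read with BacTiter-Glo luminescence, gave the measured signal.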
TDP43 rescue: TDP-43 toxicity inhibition in yeast; TDP-43 expressing yeast growth rescue, BacTiter-Glo, 24 h; Potency, µM (top dose mostly 46.1 µM), actives largely listed as activators; hit rate 1.8% among 410,000; also: nearly all actives have a fitted effect of over 50% in size
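Luminescence from BacTiter-Glo reports growth of TDP-43-expressing yeast after 24 hr at 30 deg C with compound. Cells were raffinose-pregrown to mid-log, then seeded in galactose medium at OD600=0.02.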
Abeta yeast res: compounds reversing amyloid beta toxicity in yeast. yeast expressing A-beta42, growth rescue, OD600, 48 h; response scale: 0% DMSO, 100% iron-clioquinol control. Potency, µM (highest dose often 46.1 µM), hits mostly activators. hit rate 0.063% among 410,000; also: nearly all actives have a fitted effect of over 55% in size
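Yeast A-beta toxicity model in growth medium with pinned compounds, 48 h at 30 C; growth read as absorbance at 600 nm. Normalized to FeCl3/clioquinol equimolar mix (positive) and DMSO (negative).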
Each line names hits and unclear results; the compound was inactive in the other large screens. Calls follow the shape of the dose curve; as a rule, active = well fitted curve in the direction sought with a large enough effect; inconclusive = small, poorly fitted or top-dose-only effect, or another doubt; inactive = no such curve, though single readings can be large; an effect the other way counts as inactive or inconclusive.

Cc1ccc(OCc2nc3ccccc3n2C(C(=O)NC(C)(C)C)c2ccccc2)cc1 (stereo not given)	none
Cc1ccc(-n2c(SCC(=O)Nc3cccc4ccccc34)nnc2-c2cnccn2)cc1	none (no result: aSyn rescue, TDP43 rescue, Abeta yeast res)
CCN(C(=O)c1cc(S(=O)(=O)N2CCc3ccccc32)cn1C)c1cccc(C)c1	FUS suppressor inconclusive (no result: aSyn rescue)
COc1ccc(C(=S)N2CCN(c3ccccc3Cl)CC2)cc1OC	TDP43 rescue 11µM
Cc1cccc(NS(=O)(=O)c2ccc3c(c2)OCC(C(=O)N2CCCC2)O3)c1C (stereo not given)	none (no result: aSyn rescue)
Cc1ccc(C)c(NS(=O)(=O)c2ccc(-c3coc(C)n3)cc2)c1	TDP43 rescue 13µM
CCOC(=O)c1ccccc1NC(=O)CSc1ccc(-c2sc(-c3ccccc3)nc2C)nn1	none (no result: aSyn rescue)
CC(C)c1ccc([C@@H]2O[C@H](CCc3ccccc3)Cc3[nH][nH]c(=O)c32)cc1	FUS suppressor inconclusive, TDP43 rescue 15.8µM
Cc1nonc1OC(C)CNc1ccc([N+](=O)[O-])cc1 (stereo not given)	TDP43 rescue 20µM
COc1cc(-c2cc3nc(NC4CCCCC4)ccn3n2)cc(OC)c1OC	TDP43 rescue 35µM
CC(=O)Nc1ccc(NC(=O)C2Cc3c(-c4ccco4)ccnc3O2)cc1 (stereo not given)	none
O=C(Nc1cccn(Cc2c(Cl)cccc2Cl)c1=O)c1c(Cl)cccc1Cl	TDP43 rescue 10µM
CCNc1nc(N2CCCN(C)CC2)nc2cc(OC)c(OC)cc12	none (no result: FUS suppressor, TDP43 rescue, Abeta yeast res)
COc1cccc(CNC(=O)c2ccc3oc(=O)n(Cc4ccccc4)c3c2)c1	TDP43 rescue 25.1µM, Abeta yeast res inconclusive (no result: aSyn rescue)
Cc1cccc2sc(NNC(=O)c3ccc(S(=O)(=O)N4CCCC(C)C4)cc3)nc12 (stereo not given)	FUS suppressor inconclusive, TDP43 rescue 5.6µM
CN(c1ccccc1)c1nc(-n2ccnc2)nc(-n2ccnc2)n1	TDP43 rescue inconclusive
O=S1(=O)c2c(cccc2N2CCC[C@H]2CO)O[C@@H]2CCN1C2	none (no result: aSyn rescue, TDP43 rescue, Abeta yeast res)
O=C(COC(=O)c1ccccc1Br)NCCc1ccc(F)cc1	TDP43 rescue 20µM (no result: FUS suppressor)
CC(C)c1ccc(NC(=O)C2Cc3c(-c4ccc5c(c4)OCO5)ccnc3O2)cc1 (stereo not given)	FUS suppressor inconclusive, TDP43 rescue 35µM
Cc1ccc(S(=O)(=O)NCc2c(Cl)cccc2Oc2ccccc2)cc1	TDP43 rescue 20µM
O=C(COc1ccccc1F)Nc1ccc(Cl)c(-c2nc3ccccc3[nH]2)c1	FUS suppressor inconclusive, TDP43 rescue 35µM (no result: aSyn rescue)
Cc1ccc(NC(=O)C2CCCN(c3nnc(-n4cccc4)s3)C2)c(C)c1 (stereo not given)	none (no result: aSyn rescue, TDP43 rescue, Abeta yeast res)
O=C(COc1ccc(Cl)cc1)NCCc1csc(-c2cccc(F)c2)n1	TDP43 rescue inconclusive (no result: aSyn rescue)
COc1cc(-c2cc3nc(NCCN(C)C)ccn3n2)cc(OC)c1OC	none
COC(=O)c1cc(C)nc2c1c(=O)nc(SCc1c(C)cc(C)cc1C)n2C1CC1	TDP43 rescue inconclusive (no result: aSyn rescue)
COc1ccc(-c2ccccc2)cc1NCc1ccccc1C	none
O=C(CN1CCC(Cc2ccccc2)CC1)Nc1ccc2c(c1)OCCO2	none
Cc1cccc(C(=O)N2CCC(=O)N([C@H](COCc3cccc(Cl)c3)Cc3ccccc3)CC2)c1	FUS suppressor inconclusive, aSyn rescue inconclusive, TDP43 rescue 35µM
CN(N=O)c1ccc(/C=C/c2ccccc2)cc1	none (no result: FUS suppressor, TDP43 rescue, Abeta yeast res)
COc1ccc(CNC(=O)c2cccc3c(-c4cccnc4)coc23)cc1OC	none
O=C(CSc1nnc(-c2ccccc2)n1-c1ccccc1)Nc1cccc2ccccc12	none (no result: aSyn rescue, TDP43 rescue, Abeta yeast res)
Cc1ccccc1-n1c(-c2csc(C)c2C)n[nH]c1=S	TDP43 rescue inconclusive, Abeta yeast res 4.5µM
Cc1ccc(S(=O)(=O)N2CCCC(C(=O)NCCN3CCC(Cc4ccccc4)CC3)C2)cc1 (stereo not given)	none (no result: aSyn rescue, TDP43 rescue, Abeta yeast res)
COc1ccc(-c2nc3ccccc3n2Cc2ccc(C(C)C)cc2)cc1	TDP43 rescue 22µM
CC(O)(c1ccccc1)c1nc(-c2cccc(C#N)c2)cs1 (stereo not given)	TDP43 rescue 20µM, Abeta yeast res inconclusive
CSCCCNC(=O)CN1C(=O)C2CCCCN2C(=O)c2ccccc21 (stereo not given)	none (no result: aSyn rescue, TDP43 rescue, Abeta yeast res)
Cc1ccc(-n2c(SCc3nc(-c4ccc(Cl)cc4)no3)nnc2-c2ccncc2)cc1	FUS suppressor inconclusive, TDP43 rescue 35µM (no result: aSyn rescue)
C#CCn1c(S(=O)(=O)Cc2ccc(OC)cc2)nc(-c2ccccc2)c1-c1ccccc1	FUS suppressor 25µM
CC(C)(C)c1csc(NC(=O)c2ccc(Cl)s2)n1	TDP43 rescue inconclusive
CSc1ccccc1OCc1cc(C(=O)NCc2cnc(C)cn2)no1	TDP43 rescue 11.2µM
Cc1ccc(/C=C/c2onc(C)c2S(=O)(=O)N2CCC(C(=O)N3CC(C)Oc4ccccc43)CC2)cc1 (stereo not given)	none (no result: aSyn rescue)
O=C(c1ccco1)n1nc(-c2ccccc2)nc1NCc1ccco1	none
CCOC(=O)c1c(CSc2ccccc2)oc2ccc(O)cc12	TDP43 rescue 20µM
COC(=O)N1C(=O)[C@](c2ccc(Cl)cc2)(C(C)C)N1C(=O)OC	TDP43 rescue 35µM
O=C(NCCc1csc(-c2ccc(C(F)(F)F)cc2)n1)c1ccccc1Cl	TDP43 rescue inconclusive (no result: aSyn rescue)
CC1(C)CC(=O)c2cc(C(=O)Nc3ccccc3)c(=O)[nH]c2C1	none (no result: FUS suppressor, TDP43 rescue, Abeta yeast res)
COC(C/C=C/C(=O)COCc1ccccc1)OC	TDP43 rescue 12.6µM
O=C(Nc1ccc2nccnc2c1)N1CCCCCC1	none (no result: FUS suppressor, TDP43 rescue, Abeta yeast res)
COC(=O)C1CN(Cc2ccc(OC)cc2)CCS(=O)(=O)N1Cc1ccccc1 (stereo not given)	none (no result: aSyn rescue, TDP43 rescue, Abeta yeast res)
Cc1cc(Cl)ccc1OCC(=O)N1CCCN(C(=O)COc2ccc(Cl)cc2C)CC1	aSyn rescue inconclusive, TDP43 rescue 25µM (no result: FUS suppressor)
Cc1c(C(=O)NCc2ccccc2Cl)sc2nc3n(c(=O)c12)CCC3	TDP43 rescue 17.8µM (no result: aSyn rescue)
Cc1ccc(-c2ccc(CCC(=O)O)n2C(C)C)cc1	TDP43 rescue 35µM
Cc1ccc2oc(=O)n(CCCOc3ccccc3)c2c1	TDP43 rescue 35µM
COc1cc(NC(=O)c2cc(C)on2)cc(C(=O)Nc2cccc(C(F)(F)F)c2)c1	TDP43 rescue 13µM
COc1ccc(-c2ccc(CN3C(C(C)C)C(=O)N(Cc4cn(CCC5OCCO5)nn4)CCS3(=O)=O)cc2)cc1OC (stereo not given)	FUS suppressor inconclusive
C=CCn1c(SC(C)C#N)nc2ccccc2c1=O (stereo not given)	none (no result: FUS suppressor, TDP43 rescue, Abeta yeast res)
Cc1nc2ccc(Oc3ccccc3)cc2s1	none
COc1ccc2c(=O)c(-c3ccccc3)c(C)oc2c1	TDP43 rescue 11µM
COc1cccc(-c2cc3nc(C)cc(N4CCN(C(=O)c5ccoc5)CC4)n3n2)c1	none
COC(=O)CCc1c[nH]c2ccc([N+](=O)[O-])cc12	none
O=C(Nc1nnc(COc2ccc(Cl)cc2)s1)c1cccs1	none
CC(=O)CC[C@@H]1CC[C@]2(CCCN(C(=O)c3ccc4ccccc4n3)C2)O1	none (no result: aSyn rescue, TDP43 rescue, Abeta yeast res)
CCOC(=O)c1cc(=O)c2ccc(OCC(=O)Nc3ccccc3)cc2o1	none
CCOc1ccc(NC(=O)C2CCCN(c3nn4cc(-c5ccc(OC)cc5)nc4s3)C2)cc1 (stereo not given)	none (no result: aSyn rescue)
Cc1cc(NC(=O)c2ccc(NS(=O)(=O)c3ccccc3)cc2)no1	none (no result: aSyn rescue, TDP43 rescue, Abeta yeast res)
S=C(NCCCc1cnc[nH]1)NCCCN(Cc1ccc(Cl)cc1)c1cc(-c2ccccc2)ccn1	none (no result: FUS suppressor, TDP43 rescue, Abeta yeast res)
COc1cc2cc(CNc3ccccc3)c(=O)n(CC(=O)Nc3cc(C)cc(C)c3)c2cc1OC	FUS suppressor 25µM
O=C(COc1c(Br)cc(Br)c2cccnc12)N1CCc2ccccc2C1	aSyn rescue 13µM, TDP43 rescue inconclusive
O=C(NCc1cccs1)c1cccc2c(-c3ccc(F)c(F)c3)coc12	TDP43 rescue inconclusive
